From publication PMC5540273 (PLoS ONE, 2017)
pKd: −log10 of the molar value.

Legend:
GRK3 = test system: T1, GRK3
T1 construct: gene ADRBK2

ERK2 = test system: T2, ERK2
T2 construct: gene MAPK1

ERK3 = test system: T3, ERK3
T3 construct: gene MAPK6

ERK4 = test system: T4, ERK4
T4 construct: gene MAPK4

HASPIN = test system: T5, HASPIN
T5 construct: gene GSG2

IKK-beta = test system: T6, IKK-beta
T6 construct: gene IKBKB

IKK-epsilon = test system: T7, IKK-epsilon
T7 construct: gene IKBKE
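Further: kd values determined as follow-up on hits from a single-replicate KINOMEscan panel screen.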

What does the source list for `CS(=O)(=O)CCNCc1nc(-c2ccc3ncnc(Nc4ccc5c(cnn5Cc5ccccc5)c4)c3c2)cs1.Cl.Cl` [GW569716]?
pKd (ERBB3): 7.16; pKd (ERBB4): 8.09

What does the source list for `CS(=O)(=O)CCNCc1nc(-c2ccc3ncnc(Nc4ccc(OCc5ccccc5)c(Cl)c4)c3c2)cs1.Cl` [GW582764]?
pKd (ERBB4): 7.16; pKd (GRK3): < 5.00

With `Cc1ccc(-c2nc(Nc3ccncc3)c3ccccc3n2)s1` [GSK189015] as the molecule, how does the pKd (ERK2) read?
Its pKd is under 5.00.

`CC(=O)c1c(C)c2cnc(Nc3ccc(N4CCNCC4)cn3)nc2n(C2CCCC2)c1=O` was tested. Which pKd (ERK3) did it give?
Its pKd is under 5.00.

How did the pKd (ERK3) turn out when `CCn1c(-c2c(N)noc2C)nc2cnccc21` [SB-737856] was run?
Its pKd is under 5.00.

`Cc1c(Cn2c3ccccc3n3c(=O)cc(N4CCOCC4)nc23)cccc1C(F)(F)F` [GSK2306394] was tested. Which pKd (ERK4) did it give?
The pKd was under 5.00.

How did the pKd (ERK4) turn out when `Cc1nccc(-c2c(-c3ccc(F)cc3)ncn2CCCN2CCOCC2)n1.Cl` [SB-282975] was run?
The pKd was under 5.00.

With `Cn1cnc2c(N)ncnc21` [SKF-97623] as the molecule, how does the pKd (FLT3-autoinhibited) read?
Its pKd is under 5.00.

How did the pKd (FLT3) turn out when `CS(=O)(=O)Cc1ccc(Nc2nccc(-c3c(-c4cccc(NC(=O)C5CCCCC5)c4)nn4ncccc34)n2)cc1` [GSK350559] was run?
The pKd was 7.13.

`O=C(Nc1n[nH]c2nc(-c3cccs3)c(Br)cc12)C1CC1` [SB-735297] was tested. Which pKd (FLT3) did it give?
Its pKd is 6.82.

`Cn1cncc1C(=O)NC1CCN(c2ccnc(Nc3ccc(F)cc3)n2)C1` (centres unmarked) [GSK1379717] was tested. Which pKd (FLT4) did it give?
Its pKd is under 5.00.

How did the pKd (GRK1) turn out when `COC(=O)C(Cc1ccccc1)NC(=O)NC1CCN(c2ccnc(Nc3ccc(F)cc3)n2)C1` (centres unmarked) [GSK1379714] was run?
Its pKd is under 5.00.

`CNc1nc(-c2ccc3c(N)n[nH]c3c2)cc(N2C[C@@H](C(=O)Nc3ccccc3)CC[C@H]2C)n1` [GSK2298859] was tested. Which pKd (GRK1) did it give?
The pKd was under 5.00.

`CC(C)c1cc(-c2ccc3c(N)n[nH]c3c2)nc(N)n1` [GSK2250882] was tested. Which pKd (HASPIN) did it give?
The pKd was 6.70.

How did the pKd (IKK-beta) turn out when `COc1cccc(NC(=O)Nc2ccc(C)c(-c3ccc(C(=O)Nc4ccncc4)cc3)c2)c1` [GSK1398474] was run?
The pKd was under 5.00.

With `COc1ccc(Nc2nccc(N3CCC(NC(=O)C(C)c4ccc(Cl)cc4)CC3)n2)cc1` (centres unmarked) [GSK1379812] as the molecule, how does the pKd (IKK-epsilon) read?
Its pKd is under 5.00.

`FC(F)(F)c1ccccc1-c1cc(-c2c[nH]nc2-c2ccccn2)ccn1` [GW679396] was tested. Which pKd (IKK-epsilon) did it give?
Its pKd is under 5.00.

`Cl.Cl.Cl.N#Cc1ccc(CCNc2nccc(-c3cccc(CN4CCNCC4)c3)n2)cc1` [GSK2137462] was tested. Which pKd (INSR) did it give?
Its pKd is under 5.00.
